Results on eight sequences are retold here after paper PMC7862700, “An all-to-all approach to the identification of sequence-specific readers for epigenetic DNA modifications on cytosine”.

Common to all, as to assay: DAPPL (digital affinity profiling via proximity ligation, sequencing); 10 mM Tris-HCl pH 7.5, 50 mM NaCl, 1 mM DTT, 4% glycerol, room temperature, 30 min; GST-TFs on glutathione beads, 16-mer random dsDNA library, 0.1% formaldehyde crosslink after washing; high values mean tight binding
Holding throughout (conditions): protein: recombinant; tags: N-terminal GST; dsDNA, one strand shown

The target in one assay is T1, FLI1 (Homo sapiens, UniProt Q01543 1-452).
T1 sequence: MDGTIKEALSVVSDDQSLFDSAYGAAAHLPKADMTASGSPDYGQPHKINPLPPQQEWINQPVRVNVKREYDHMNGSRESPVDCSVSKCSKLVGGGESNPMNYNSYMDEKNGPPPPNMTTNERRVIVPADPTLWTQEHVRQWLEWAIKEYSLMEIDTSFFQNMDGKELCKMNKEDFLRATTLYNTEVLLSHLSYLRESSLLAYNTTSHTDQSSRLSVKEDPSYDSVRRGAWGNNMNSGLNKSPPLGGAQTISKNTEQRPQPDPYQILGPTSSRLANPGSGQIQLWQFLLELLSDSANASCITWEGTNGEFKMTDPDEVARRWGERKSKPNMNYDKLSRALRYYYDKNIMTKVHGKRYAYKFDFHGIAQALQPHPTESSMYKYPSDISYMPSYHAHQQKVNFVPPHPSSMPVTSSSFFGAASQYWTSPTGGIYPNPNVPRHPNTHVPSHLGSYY
The method in brief:
(§1)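 Pools were built from human transcription factors expressed in yeast as GST fusions, captured on glutathione beads and DNA-barcoded, along with a tag-only sample. Incubation with 200 nmole of a 16-mer random double-stranded DNA library lasted 30 min at room temperature in Tris/NaCl/DTT/glycerol buffer, and was followed by washing, 0.1% formaldehyde crosslinking, proximity ligation, PCR amplification and Illumina NextSeq500 sequencing. Binding signal is the quotient of each hexamer's read frequency for a factor and its frequency for the tag-only sample.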

Another assay has as its target T2, ELK1 (Homo sapiens, UniProt P19419 1-428).
T2 sequence: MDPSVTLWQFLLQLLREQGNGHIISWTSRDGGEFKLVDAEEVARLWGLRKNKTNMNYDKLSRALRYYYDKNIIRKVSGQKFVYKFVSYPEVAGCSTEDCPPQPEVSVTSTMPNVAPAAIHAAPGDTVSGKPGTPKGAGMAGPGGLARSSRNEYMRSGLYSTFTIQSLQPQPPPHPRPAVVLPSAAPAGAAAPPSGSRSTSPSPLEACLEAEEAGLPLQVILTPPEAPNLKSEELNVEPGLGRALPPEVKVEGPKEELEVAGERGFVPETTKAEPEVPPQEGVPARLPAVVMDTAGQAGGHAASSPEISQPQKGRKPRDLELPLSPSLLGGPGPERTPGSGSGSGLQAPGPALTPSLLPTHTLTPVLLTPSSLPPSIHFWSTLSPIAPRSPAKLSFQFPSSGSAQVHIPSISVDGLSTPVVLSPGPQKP
A digest of the protocol: as §1

For another assay, the target named is T3, GABPA (Homo sapiens, UniProt Q06546 1-454).
T3 sequence: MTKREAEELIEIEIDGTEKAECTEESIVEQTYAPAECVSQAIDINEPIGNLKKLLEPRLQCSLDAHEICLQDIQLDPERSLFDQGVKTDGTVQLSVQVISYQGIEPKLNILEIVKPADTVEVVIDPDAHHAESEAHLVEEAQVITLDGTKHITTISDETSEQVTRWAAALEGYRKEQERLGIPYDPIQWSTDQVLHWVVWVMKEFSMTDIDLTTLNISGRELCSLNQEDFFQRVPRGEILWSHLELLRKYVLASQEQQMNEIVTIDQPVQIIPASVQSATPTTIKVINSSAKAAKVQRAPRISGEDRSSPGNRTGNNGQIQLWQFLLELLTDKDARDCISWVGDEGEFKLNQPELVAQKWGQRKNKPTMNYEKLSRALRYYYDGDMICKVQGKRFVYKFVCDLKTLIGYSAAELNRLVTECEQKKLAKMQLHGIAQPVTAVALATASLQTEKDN
A digest of the protocol: as §1

The target in another assay is T4, ERG (Homo sapiens, UniProt P11308 1-479).
T4 sequence: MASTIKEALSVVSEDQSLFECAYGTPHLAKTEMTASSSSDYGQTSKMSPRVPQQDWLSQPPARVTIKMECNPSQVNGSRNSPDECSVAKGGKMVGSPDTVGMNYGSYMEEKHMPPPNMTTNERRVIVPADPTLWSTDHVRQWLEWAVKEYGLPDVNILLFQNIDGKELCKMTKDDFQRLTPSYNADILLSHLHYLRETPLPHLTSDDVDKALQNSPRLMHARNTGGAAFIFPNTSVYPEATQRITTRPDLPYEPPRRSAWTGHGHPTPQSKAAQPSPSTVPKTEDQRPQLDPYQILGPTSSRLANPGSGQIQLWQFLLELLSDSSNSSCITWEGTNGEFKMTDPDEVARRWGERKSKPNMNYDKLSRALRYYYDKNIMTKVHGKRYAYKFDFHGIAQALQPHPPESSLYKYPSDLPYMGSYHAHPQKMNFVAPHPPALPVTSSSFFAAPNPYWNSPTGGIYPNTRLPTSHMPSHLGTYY
The method in brief:
as §1

The next assay has as its target ELF1 (Homo sapiens, UniProt P32519 1-619). A digest of the protocol:
as §1

The target in a further assay is T5, EHF (Homo sapiens, UniProt Q9NZC4 1-300).
T5 sequence: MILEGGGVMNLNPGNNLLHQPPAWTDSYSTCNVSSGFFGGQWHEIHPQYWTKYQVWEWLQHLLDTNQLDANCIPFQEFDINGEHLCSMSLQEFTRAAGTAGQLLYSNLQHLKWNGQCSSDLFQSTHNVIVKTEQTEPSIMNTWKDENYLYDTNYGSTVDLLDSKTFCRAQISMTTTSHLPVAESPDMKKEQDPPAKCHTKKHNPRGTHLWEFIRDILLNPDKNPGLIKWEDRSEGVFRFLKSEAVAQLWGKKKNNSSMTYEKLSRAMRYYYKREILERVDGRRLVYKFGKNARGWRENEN
The method in brief: as §1

The next assay has as its target SPI1 (Homo sapiens, UniProt P17947 1-270). The method in brief:
as §1

Another assay addresses SPIB (Homo sapiens, UniProt Q01892 1-262). A digest of the protocol:
as §1

The target of a further assay is T6, ELK3 (Homo sapiens, UniProt P41970 1-407).
T6 sequence: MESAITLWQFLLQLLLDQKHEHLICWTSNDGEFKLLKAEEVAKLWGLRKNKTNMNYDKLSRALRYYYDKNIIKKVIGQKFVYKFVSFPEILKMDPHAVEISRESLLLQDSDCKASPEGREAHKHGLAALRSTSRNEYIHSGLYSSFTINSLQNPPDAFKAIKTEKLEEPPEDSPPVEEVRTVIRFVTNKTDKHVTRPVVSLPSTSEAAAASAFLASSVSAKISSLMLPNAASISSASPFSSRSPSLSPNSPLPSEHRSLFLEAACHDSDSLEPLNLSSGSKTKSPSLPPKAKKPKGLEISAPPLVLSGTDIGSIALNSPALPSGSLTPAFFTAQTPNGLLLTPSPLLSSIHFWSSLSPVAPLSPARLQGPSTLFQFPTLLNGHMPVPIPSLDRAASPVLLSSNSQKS
The method in brief: as §1

SPIB, sequence (Q01892 whole entry): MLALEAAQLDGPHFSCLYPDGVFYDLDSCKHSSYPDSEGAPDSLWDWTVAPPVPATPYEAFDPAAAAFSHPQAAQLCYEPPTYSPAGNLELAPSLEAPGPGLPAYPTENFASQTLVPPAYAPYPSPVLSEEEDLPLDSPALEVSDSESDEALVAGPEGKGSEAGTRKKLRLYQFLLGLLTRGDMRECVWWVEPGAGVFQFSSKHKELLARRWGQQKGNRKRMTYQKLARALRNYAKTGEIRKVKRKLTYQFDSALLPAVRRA
ELF1, sequence (P32519 whole entry): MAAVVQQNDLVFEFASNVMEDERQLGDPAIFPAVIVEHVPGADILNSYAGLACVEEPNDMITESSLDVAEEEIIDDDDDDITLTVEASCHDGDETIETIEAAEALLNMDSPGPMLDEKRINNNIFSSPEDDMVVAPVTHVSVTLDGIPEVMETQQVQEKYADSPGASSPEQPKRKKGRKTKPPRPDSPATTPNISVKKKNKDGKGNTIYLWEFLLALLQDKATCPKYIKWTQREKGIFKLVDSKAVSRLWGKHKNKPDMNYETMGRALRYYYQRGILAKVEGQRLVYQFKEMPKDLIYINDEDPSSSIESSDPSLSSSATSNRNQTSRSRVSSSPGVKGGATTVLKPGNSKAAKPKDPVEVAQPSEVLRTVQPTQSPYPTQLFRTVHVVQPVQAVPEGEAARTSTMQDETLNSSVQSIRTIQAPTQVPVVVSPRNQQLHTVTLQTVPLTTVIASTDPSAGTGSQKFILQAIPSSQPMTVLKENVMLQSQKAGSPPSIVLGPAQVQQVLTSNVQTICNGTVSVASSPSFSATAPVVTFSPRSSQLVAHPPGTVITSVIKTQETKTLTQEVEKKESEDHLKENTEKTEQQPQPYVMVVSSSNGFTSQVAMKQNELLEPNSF

Take TGCCTT: the binding signal is 1.29 fold enrichment (6-mer frequency, TF over GST control) with FLI1; 1.38 fold enrichment (6-mer frequency, TF over GST control) with ELK1; 1.54 fold enrichment (6-mer frequency, TF over GST control) in the assay with GABPA; 1.35 fold enrichment (6-mer frequency, TF over GST control) with ERG; 1.33 fold enrichment (6-mer frequency, TF over GST control) with ELF1; 1.3 fold enrichment (6-mer frequency, TF over GST control) with EHF. The binding signal with SPI1 was 1.44 fold enrichment (6-mer frequency, TF over GST control); with SPIB, 1.35 fold enrichment (6-mer frequency, TF over GST control); with ELK3, 1.24 fold enrichment (6-mer frequency, TF over GST control).
AGCATT: the binding signal with FLI1 was 1.12 fold enrichment (6-mer frequency, TF over GST control); with ELK1, 1.13 fold enrichment (6-mer frequency, TF over GST control); with GABPA, 1.11 fold enrichment (6-mer frequency, TF over GST control); with ERG it was 1.09 fold enrichment (6-mer frequency, TF over GST control); in the assay with ELF1 it was 1.1 fold enrichment (6-mer frequency, TF over GST control); with EHF it was 1.08 fold enrichment (6-mer frequency, TF over GST control). For the same sequence, the binding signal with SPI1 is 1.03 fold enrichment (6-mer frequency, TF over GST control); with SPIB, 1.05 fold enrichment (6-mer frequency, TF over GST control); with ELK3, 1.07 fold enrichment (6-mer frequency, TF over GST control).
In the case of ATACGC, the binding signal with FLI1 was 1.09 fold enrichment (6-mer frequency, TF over GST control); with ELK1, 1.14 fold enrichment (6-mer frequency, TF over GST control); with GABPA it was 1.2 fold enrichment (6-mer frequency, TF over GST control); with ERG, 1.13 fold enrichment (6-mer frequency, TF over GST control); with ELF1, 1.17 fold enrichment (6-mer frequency, TF over GST control); in the assay with EHF it was 1.11 fold enrichment (6-mer frequency, TF over GST control). In addition, the binding signal is 1.08 fold enrichment (6-mer frequency, TF over GST control) with SPI1; 1.19 fold enrichment (6-mer frequency, TF over GST control) with SPIB; 1.18 fold enrichment (6-mer frequency, TF over GST control) with ELK3.
Regarding TTTTTT, the binding signal in the assay with FLI1 was 1.12 fold enrichment (6-mer frequency, TF over GST control); with ELK1, 1.05 fold enrichment (6-mer frequency, TF over GST control); with GABPA, 1.25 fold enrichment (6-mer frequency, TF over GST control); with ERG, 1.12 fold enrichment (6-mer frequency, TF over GST control); with ELF1 it was 1.25 fold enrichment (6-mer frequency, TF over GST control); in the assay with EHF it was 1.2 fold enrichment (6-mer frequency, TF over GST control). The binding signal with SPI1 is 1.36 fold enrichment (6-mer frequency, TF over GST control); in the assay with SPIB, 1.22 fold enrichment (6-mer frequency, TF over GST control); in the assay with ELK3, 1.34 fold enrichment (6-mer frequency, TF over GST control).
With TATCTA, the binding signal is 1.18 fold enrichment (6-mer frequency, TF over GST control) with FLI1; 1.23 fold enrichment (6-mer frequency, TF over GST control) with ELK1; 1.35 fold enrichment (6-mer frequency, TF over GST control) with GABPA; 1.18 fold enrichment (6-mer frequency, TF over GST control) with ERG; 1.18 fold enrichment (6-mer frequency, TF over GST control) with ELF1; 1.2 fold enrichment (6-mer frequency, TF over GST control) with EHF. Also, the binding signal in the assay with SPI1 was 1.27 fold enrichment (6-mer frequency, TF over GST control); in the assay with SPIB it was 1.28 fold enrichment (6-mer frequency, TF over GST control); in the assay with ELK3 it was 1.28 fold enrichment (6-mer frequency, TF over GST control).
As to TGCAAC, the binding signal was 1.27 fold enrichment (6-mer frequency, TF over GST control) in the assay with FLI1; 1.32 fold enrichment (6-mer frequency, TF over GST control) with ELK1; 1.4 fold enrichment (6-mer frequency, TF over GST control) in the assay with GABPA; 1.41 fold enrichment (6-mer frequency, TF over GST control) with ERG; 1.35 fold enrichment (6-mer frequency, TF over GST control) with ELF1; 1.36 fold enrichment (6-mer frequency, TF over GST control) with EHF. In addition, the binding signal was 1.28 fold enrichment (6-mer frequency, TF over GST control) with SPI1; 1.34 fold enrichment (6-mer frequency, TF over GST control) in the assay with SPIB; 1.43 fold enrichment (6-mer frequency, TF over GST control) in the assay with ELK3.
With CGCTCG, the binding signal with FLI1 is 1.17 fold enrichment (6-mer frequency, TF over GST control); with ELK1, 1.08 fold enrichment (6-mer frequency, TF over GST control); with GABPA, 1.11 fold enrichment (6-mer frequency, TF over GST control); in the assay with ERG, 1.05 fold enrichment (6-mer frequency, TF over GST control); with ELF1, 1.19 fold enrichment (6-mer frequency, TF over GST control); with EHF, 1.04 fold enrichment (6-mer frequency, TF over GST control). Further, the binding signal in the assay with SPI1 is 1.08 fold enrichment (6-mer frequency, TF over GST control); in the assay with SPIB, 1.12 fold enrichment (6-mer frequency, TF over GST control); with ELK3, 1.11 fold enrichment (6-mer frequency, TF over GST control).
As to AATATT, the binding signal in the assay with FLI1 was 1.39 fold enrichment (6-mer frequency, TF over GST control); in the assay with ELK1, 1.29 fold enrichment (6-mer frequency, TF over GST control); in the assay with GABPA, 1.29 fold enrichment (6-mer frequency, TF over GST control); in the assay with ERG it was 1.18 fold enrichment (6-mer frequency, TF over GST control); with ELF1 it was 1.36 fold enrichment (6-mer frequency, TF over GST control); with EHF, 1.32 fold enrichment (6-mer frequency, TF over GST control). In addition, the binding signal is 1.23 fold enrichment (6-mer frequency, TF over GST control) in the assay with SPI1; 1.34 fold enrichment (6-mer frequency, TF over GST control) with SPIB; 1.42 fold enrichment (6-mer frequency, TF over GST control) with ELK3.
